# ± gives the standard deviation of the averaged measurements.
# Key:
# Experiment in all cases: promoter activity interaction Z-score (Lux/OD deviation from empty-vector control); higher = stronger promoter induction by the compound
# [1] = test system: E. coli BW25113 acrABp lux reporter
# How it was run: (§1)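 OD600 and luminescence of E. coli BW25113 reporter cultures (40 µl LB Lennox, 384-well plates, 37°C) were measured every 30 min for 12 h. Integration ran over 0–8 h for wild type or 1–9 h for deletion strains, and wells with growth below 10% of the median were dropped. The score is the Z-transformed residual of growth-normalised luminescence fitted against a control.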
# [2] = test system: E. coli BW25113 micFp lux reporter
# How it was run: as §1
# [3] = test system: E. coli BW25113 ompFp lux reporter
# How it was run: as §1
# [4] = test system: E. coli BW25113 robp lux reporter
# How it was run: as §1
# [5] = test system: E. coli BW25113 soxSp lux reporter
# How it was run: as §1
# [6] = test system: E. coli BW25113 tolCp lux reporter
# How it was run: as §1
# [7] = 6.9 µg/ml, genetic background: wild type
# [8] = 6.9 µg/ml, genetic background: ΔmarA
# [9] = 6.9 µg/ml, genetic background: Δrob
# [10] = 6.9 µg/ml, genetic background: ΔsoxS
# [11] = 13.8 µg/ml, genetic background: wild type
# [12] = 13.8 µg/ml, genetic background: ΔmarA
# [13] = 13.8 µg/ml, genetic background: Δrob
# [14] = 13.8 µg/ml, genetic background: ΔsoxS
# [15] = 27.5 µg/ml, genetic background: wild type
# [16] = 27.5 µg/ml, genetic background: ΔmarA
# [17] = 27.5 µg/ml, genetic background: Δrob
# [18] = 27.5 µg/ml, genetic background: ΔsoxS
# [19] = 55 µg/ml, genetic background: wild type
# [20] = 55 µg/ml, genetic background: ΔmarA
# [21] = 55 µg/ml, genetic background: Δrob
# [22] = 55 µg/ml, genetic background: ΔsoxS
smiles,measurement,setting,value
CCCC(=O)O [Butyrate],promoter activity interaction Z-score,[1]; [7],-0.186 ± 0.091
same,promoter activity interaction Z-score,[1]; [8],-0.105 ± 0.089
same,promoter activity interaction Z-score,[1]; [9],-0.0421 ± 0.058
same,promoter activity interaction Z-score,[1]; [10],0.455 ± 0.31
same,promoter activity interaction Z-score,[1]; [11],0.0203 ± 0.11
same,promoter activity interaction Z-score,[1]; [12],0.0848 ± 0.57
same,promoter activity interaction Z-score,[1]; [13],0.344 ± 0.08
same,promoter activity interaction Z-score,[1]; [14],-0.00445 ± 0.01
same,promoter activity interaction Z-score,[1]; [15],-0.32 ± 0.15
same,promoter activity interaction Z-score,[1]; [16],0.724 ± 0.18
same,promoter activity interaction Z-score,[1]; [17],-0.04 ± 0.27
same,promoter activity interaction Z-score,[1]; [18],0.471 ± 0.41
same,promoter activity interaction Z-score,[1]; [19],0.0224 ± 0.013
same,promoter activity interaction Z-score,[1]; [20],0.369 ± 0.73
same,promoter activity interaction Z-score,[1]; [21],0.3 ± 0.086
same,promoter activity interaction Z-score,[1]; [22],0.561 ± 1.1
same,promoter activity interaction Z-score,[2]; [7],-0.053 ± 0.54
same,promoter activity interaction Z-score,[2]; [8],-0.02 ± 0.084
same,promoter activity interaction Z-score,[2]; [9],0.0084 ± 0.082
same,promoter activity interaction Z-score,[2]; [10],-0.0289 ± 0.27
same,promoter activity interaction Z-score,[2]; [11],0.0525 ± 0.25
same,promoter activity interaction Z-score,[2]; [12],0.104 ± 0.01
same,promoter activity interaction Z-score,[2]; [13],-0.131 ± 0.024
same,promoter activity interaction Z-score,[2]; [14],0.104 ± 0.51
same,promoter activity interaction Z-score,[2]; [15],-0.317 ± 0.084
same,promoter activity interaction Z-score,[2]; [16],0.0463 ± 0.13
same,promoter activity interaction Z-score,[2]; [17],-0.0949 ± 0.063
same,promoter activity interaction Z-score,[2]; [18],0.336 ± 0.088
same,promoter activity interaction Z-score,[2]; [19],-0.235 ± 0.24
same,promoter activity interaction Z-score,[2]; [20],-0.118 ± 0.0028
same,promoter activity interaction Z-score,[2]; [21],-0.0628 ± 0.18
same,promoter activity interaction Z-score,[2]; [22],-0.082 ± 0.078
same,promoter activity interaction Z-score,[3]; [7],-0.311 ± 0.047
same,promoter activity interaction Z-score,[3]; [8],-0.076 ± 0.29
same,promoter activity interaction Z-score,[3]; [9],0.0244 ± 0.24
same,promoter activity interaction Z-score,[3]; [10],-0.0786 ± 0.12
same,promoter activity interaction Z-score,[3]; [11],-0.231 ± 0.022
same,promoter activity interaction Z-score,[3]; [12],0.259 ± 0.068
same,promoter activity interaction Z-score,[3]; [13],0.303 ± 0.041
same,promoter activity interaction Z-score,[3]; [14],0.34 ± 0.31
same,promoter activity interaction Z-score,[3]; [15],-0.53 ± 0.22
same,promoter activity interaction Z-score,[3]; [16],-0.0799 ± 0.19
same,promoter activity interaction Z-score,[3]; [17],0.0179 ± 0.31
same,promoter activity interaction Z-score,[3]; [18],0.623 ± 0.35
same,promoter activity interaction Z-score,[3]; [19],0.0627 ± 0.12
same,promoter activity interaction Z-score,[3]; [20],0.515 ± 0.0087
same,promoter activity interaction Z-score,[3]; [21],0.664 ± 0.45
same,promoter activity interaction Z-score,[3]; [22],0.842 ± 0.3
same,promoter activity interaction Z-score,[4]; [7],0.406 ± 0.012
same,promoter activity interaction Z-score,[4]; [8],-0.648 ± 0.21
same,promoter activity interaction Z-score,[4]; [9],0.484 ± 0.27
same,promoter activity interaction Z-score,[4]; [10],0.116 ± 0.23
same,promoter activity interaction Z-score,[4]; [11],0.00618 ± 0.49
same,promoter activity interaction Z-score,[4]; [12],0.268 ± 0.098
same,promoter activity interaction Z-score,[4]; [13],0.377 ± 0.92
same,promoter activity interaction Z-score,[4]; [14],0.84 ± 0.41
same,promoter activity interaction Z-score,[4]; [15],-0.708 ± 0.16
same,promoter activity interaction Z-score,[4]; [16],-0.0714 ± 0.84
same,promoter activity interaction Z-score,[4]; [17],-0.162 ± 0.23
same,promoter activity interaction Z-score,[4]; [18],0.234 ± 0.13
same,promoter activity interaction Z-score,[4]; [19],0.0368 ± 0.57
same,promoter activity interaction Z-score,[4]; [20],-0.0155 ± 0.33
same,promoter activity interaction Z-score,[4]; [21],0.391 ± 0.82
same,promoter activity interaction Z-score,[4]; [22],0.993 ± 0.59
same,promoter activity interaction Z-score,[5]; [7],0.0135 ± 0.086
same,promoter activity interaction Z-score,[5]; [8],0.215 ± 0.14
same,promoter activity interaction Z-score,[5]; [9],0.301 ± 0.047
same,promoter activity interaction Z-score,[5]; [10],0.31 ± 0.33
same,promoter activity interaction Z-score,[5]; [11],0.0512 ± 0.26
same,promoter activity interaction Z-score,[5]; [12],0.372 ± 0.21
same,promoter activity interaction Z-score,[5]; [13],0.172 ± 0.11
same,promoter activity interaction Z-score,[5]; [14],0.159 ± 0.19
same,promoter activity interaction Z-score,[5]; [15],0.00814 ± 0.044
same,promoter activity interaction Z-score,[5]; [16],0.223 ± 0.09
same,promoter activity interaction Z-score,[5]; [17],0.122 ± 0.097
same,promoter activity interaction Z-score,[5]; [18],0.33 ± 0.46
same,promoter activity interaction Z-score,[5]; [19],-0.104 ± 0.11
same,promoter activity interaction Z-score,[5]; [20],0.322 ± 0.006
same,promoter activity interaction Z-score,[5]; [21],0.0248 ± 0.034
same,promoter activity interaction Z-score,[5]; [22],0.334 ± 0.73
same,promoter activity interaction Z-score,[6]; [7],-0.319 ± 1.1
same,promoter activity interaction Z-score,[6]; [8],-0.0114 ± 0.66
same,promoter activity interaction Z-score,[6]; [9],-0.444 ± 0.1
same,promoter activity interaction Z-score,[6]; [10],-0.376 ± 0.46
same,promoter activity interaction Z-score,[6]; [11],-0.518 ± 0.94
same,promoter activity interaction Z-score,[6]; [12],-0.427 ± 0.69
same,promoter activity interaction Z-score,[6]; [13],0.207 ± 1
same,promoter activity interaction Z-score,[6]; [14],0.311 ± 0.35
same,promoter activity interaction Z-score,[6]; [15],-1.01 ± 0.066
same,promoter activity interaction Z-score,[6]; [16],0.539 ± 0.083
same,promoter activity interaction Z-score,[6]; [17],0.18 ± 0.021
same,promoter activity interaction Z-score,[6]; [18],0.0693 ± 0.34
same,promoter activity interaction Z-score,[6]; [19],0.0415 ± 0.077
same,promoter activity interaction Z-score,[6]; [20],0.218 ± 0.98
same,promoter activity interaction Z-score,[6]; [21],-0.252 ± 0.71
same,promoter activity interaction Z-score,[6]; [22],0.709 ± 0.36
